# This is part of a sample that, as a whole, favours compounds with a hit. Of some 83,000 tested, about 20% had one in any assay.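 A percent growth of 40 corresponds to 60% growth inhibition; 0 means no net growth; -100 means all cells died. Active threshold: below 10.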 Calls of active or inactive are those of the source.
# System: SF-295 CNS
# Assay: NCI-60 one-dose screen, 48 h (100 = growth as untreated, 0 = no growth, -100 = all killed)
# Settings: 10 µM unless noted
row,SMILES,growth
1,COc1ccc(/C=C/C(=O)/C=C(/C=C/c2ccc(OC)c(OC)c2)OB(F)F)cc1OC,69.4% (inactive)
2,COc1cc(/C=C/C(=O)/C=C/c2cc3ccc(Cl)cc3[nH]c2=O)ccc1O,79.7% (inactive)
3,CCCCn1c(=O)c(/C=C/C(=O)/C=C/c2cc3ccccc3n(CCCC)c2=O)cc2ccccc21,3.65% (active)
4,COc1ccc(-c2nc(C#N)c(NCC(c3ccco3)N3CCCC3)o2)cc1 (stereo not drawn),24.2% (inactive)
5,N#C/C(=C/c1ccc(O)c([N+](=O)[O-])c1)c1nc(-c2ccc([N+](=O)[O-])cc2)cs1,29.6% (inactive)
6,C=C1C(=O)O[C@H]2[C@H]1CC/C(COC(=O)CCCCC(=O)OC/C1=C/CC[C@@]3(C)O[C@H]3[C@H]3OC(=O)C(=C)[C@@H]3CC1)=C\CC[C@@]1(C)O[C@@H]21,101% (inactive)
7,CCOC(=O)c1c(C(F)(F)F)n([O-])c2ccc(Cl)cc2[n+]1=O,-86% (active)
8,COc1ccc(-c2nc(C#N)c(NCC(c3ccc(Cl)cc3)N3CCCCC3)o2)cc1 (stereo not drawn),96.1% (inactive)
9,O=CN1N=C(c2ccc(Cl)cc2)CC1c1cccc(Nc2ccnc3cc(C(F)(F)F)ccc23)c1 (stereo not drawn),51.4% (inactive)
10,O=C(CCCCCCCCC(=O)Nc1cccc(C2=NCCN2)c1)Nc1cccc(C2=NCCN2)c1,99.9% (inactive)
11,CCOC(=O)C1CCN(S(=O)(=O)/N=C2/NC(=O)NC2=C(Cl)Cl)CC1,17.4% (inactive)
12,S=c1ssnc1-c1cc2ccccc2o1,75.1% (inactive)
13,NS(=O)(=O)c1ccc(C2C3=C(CCCC3=O)OC3=C2C(=O)c2ccccc2C3=O)cc1 (stereo not drawn),-80.3% (active)
14,C=C1C(=O)O[C@H]2[C@H]1CCC(/C=N/c1ncc(Br)cc1N)=C\CC[C@@]1(C)O[C@@H]21,70.3% (inactive)
15,C#Cc1ccccc1NC(=O)c1sc2nc3c(cc2c1N)CCCCC3,113% (inactive)
16,NS(=O)(=O)c1ccc(-n2nc(-c3ccccc3)ccc2=O)cc1,260% (inactive)
17,COc1ccc(-c2nnc(N3CCN(C(=O)CN4CCN(c5ccc(OC)cc5)CC4)CC3)nc2-c2ccc(OC)cc2)cc1,-60.6% (active)

row,SMILES,growth
1,N#Cc1ccc(Oc2ccc3ccc(=O)oc3c2)cc1,112% (inactive)
2,CC1CCCN(CCCCCOc2ccc3oc4ccccc4c(=O)c3c2)C1 (stereo not drawn),72.9% (inactive)
3,CS(=O)(=O)O[C@@H]1C(=O)N(c2cc3c4ccccc4ccc3c3ccccc23)[C@H]1c1ccc(F)cn1,9.48% (active)
4,C=C1C(=O)O[C@H]2[C@H]1CC/C(C=Nc1c(N)cc(F)cc1Br)=C\CC[C@@]1(C)O[C@@H]21,99.7% (inactive)
5,Cc1ccc(SC2c3ccc(C)cc3Oc3nc(N)c(C#N)c(N)c32)cc1 (stereo not drawn),103% (inactive)
6,O=C(Nc1nccs1)c1noc2ccccc12,101% (inactive)
7,C=C(C)[C@@H]1CC[C@]2(C(=O)OCCCC[P+](c3ccccc3)(c3ccccc3)c3ccccc3)CC[C@]3(C)[C@H](CC[C@@H]4[C@@]5(C)CC[C@H](OC(=O)C(Cl)Cl)C(C)(C)[C@@H]5CC[C@]43C)[C@@H]12,-76.9% (active)
8,Cc1cc2ccccc2c[n+]1CC(=O)c1ccc(-c2ccccc2)cc1,42.4% (inactive)
9,O=C1Nc2ccc(Cl)cc2/C1=N/c1nc(-c2ccc(F)cc2)cs1,39.6% (inactive)
10,COc1cc(/C=N/Nc2nc(-c3ccc(F)cc3)c(C#N)c(N3CCOCC3)n2)ccc1O,106% (inactive)
11,C=C(C)[C@@H]1CC[C@]2(C(=O)N=C=S)CC[C@]3(C)[C@H](CC[C@@H]4[C@@]5(C)CCC(=O)C(C)(C)[C@@H]5CC[C@]43C)[C@@H]12,36% (inactive)
12,CC1(C)[C@@H](O)CC[C@]2(C)[C@H]3CC[C@@H]4[C@H]5[C@H](c6cn(-c7ccccc7)nn6)CC[C@]5(CO)CC[C@@]4(C)[C@]3(C)CC[C@@H]12,86.5% (inactive)
13,COc1cc(/C=C/C(=O)c2ccc(NC(=O)CSc3nnc(-c4cc(OC)c(OC)c(OC)c4)n3-c3ccccc3)cc2)cc(OC)c1OC,17.7% (inactive)
14,O=c1c2ccccc2n(CC(O)CN2CCCC2)c2c(Br)cccc12 (stereo not drawn),106% (inactive)
15,COc1cc(-c2cn(-c3ccc(Cl)c(Cl)c3)c(=O)[nH]2)cc(OC)c1OC,104% (inactive)
16,COC(=O)c1ccc2c(c1)n(Cc1ccc3ccccc3c1)c[n+]2Cc1ccc2ccccc2c1,58.7% (inactive)
